# Measured values taken from PubChem BioAssay (EPA / NIEHS).
# Active and inactive are the calls of the source. Rule for the calls: active = hit-call score of the fitted dose curve at least 0.9, where 1 is the maximum; inactive = score below 0.9.
# Tests used:
# Conditions in all cases: mRNA level, 48 h; actives raise or lower the signal
# [1] = read-out: Alkaline Phosphatase, Placental (ALPP) gene, ALPP (gene 250); assay: LTEA_HepaRG_ALPP: Life Technologies and Expression Analysis (LTEA) Assay for Alkaline Phosphatase, Placental (ALPP) gene using HepaRG (AID 2283468)
# Procedure, shortened: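 Expression of ALPP was quantified by qRT-PCR against three housekeeping genes in human HepaRG cultures treated for 48 h with an eight-point concentration series up to 100 uM. Activity in either direction was fitted relative to 0.5% DMSO.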
# [2] = read-out: Bcl-2 (BAD) gene, BAD (gene 572); assay: LTEA_HepaRG_BAD: Life Technologies and Expression Analysis (LTEA) Assay for Bcl-2 (BAD) gene using HepaRG (AID 2283469)
# Procedure, shortened: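 Differentiated HepaRG cells were exposed in duplicate in 0.5% DMSO for 48 h to eight-point half-log concentrations up to 100 uM. BAD mRNA was measured by Fluidigm TaqMan qRT-PCR, normalized to ACTB, GAPDH and POLR2A, and fitted bidirectionally against DMSO.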
# [3] = read-out: Bcl-2 (BAX) gene, BAX (gene 581); assay: LTEA_HepaRG_BAX: Life Technologies and Expression Analysis (LTEA) Assay for Bcl-2 (BAX) gene using HepaRG (AID 2283470)
# Procedure, shortened: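 Differentiated human HepaRG cells, plated 48 h then switched to serum-free induction medium, were exposed 48 h to 8 half-log concentrations up to 100 uM in 0.5% DMSO; BAX mRNA measured by qRT-PCR, normalized to ACTB, GAPDH, POLR2A.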
# [4] = read-out: adenosine kinase (ADK) gene, ADK (gene 132); assay: LTEA_HepaRG_ADK: Life Technologies and Expression Analysis (LTEA) Assay for adenosine kinase (ADK) gene using HepaRG (AID 2283471)
# Procedure, shortened: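 HepaRG (human liver), 48 h chemical exposure, 8-pt half-log series, top 100 uM, 0.5% DMSO vehicle. Readout: ADK mRNA by qRT-PCR vs housekeeping genes; bidirectional curve fit relative to DMSO baseline.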
# [5] = read-out: Alpha-fetoprotein (AFP) gene, AFP (gene 174); assay: LTEA_HepaRG_AFP: Life Technologies and Expression Analysis (LTEA) Assay for Alpha-fetoprotein (AFP) gene using HepaRG (AID 2283472)
# Procedure, shortened: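 Human HepaRG cells plated 48 h, then switched to serum-free induction medium and exposed in duplicate for 48 h to 8-point half-log series from 100 uM in 0.5% DMSO. AFP mRNA by qRT-PCR, normalized to ACTB, GAPDH, POLR2A; bidirectional fit versus DMSO.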
# [6] = read-out: Apoptosis regulator Bcl-2 (Homo sapiens) (UniProt P10415); assay: LTEA_HepaRG_BCL2: Life Technologies and Expression Analysis (LTEA) Assay for Bcl-2 gene using HepaRG (AID 2283475)
# Procedure, shortened: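 Differentiated HepaRG cells in serum-free induction medium were exposed for 48 h to eight half-log concentrations up to 100 uM in 0.5% DMSO, in duplicate. BCL2 mRNA was quantified by TaqMan qRT-PCR normalised to ACTB, GAPDH and POLR2A, with bidirectional fitting versus DMSO.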
# [7] = read-out: Bcl-2 (BID) gene, BID (gene 637); assay: LTEA_HepaRG_BID: Life Technologies and Expression Analysis (LTEA) Assay for Bcl-2 (BID) gene using HepaRG (AID 2283476)
# Procedure, shortened: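 Differentiated HepaRG cells in serum-free induction medium were exposed in duplicate for 48 h to eight half-log concentrations up to 100 uM in 0.5% DMSO. BID mRNA was quantified by qRT-PCR, normalized to ACTB, GAPDH and POLR2A.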
# Caspase-3 (Homo sapiens) = Caspase-3 (Homo sapiens) (UniProt P42574); assay: LTEA_HepaRG_CASP3: Life Technologies and Expression Analysis (LTEA) Assay for cysteine-aspartic acid protease (CASP3) using HepaRG (AID 2283477)
# Procedure, shortened: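 In HepaRG liver cells dosed for 48 h at up to 100 uM (eight-point, duplicate), CASP3 expression changes are scored by qRT-PCR. Activity is fitted in both directions with 0.5% DMSO as baseline.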
# Sequence of Apoptosis regulator Bcl-2 (Homo sapiens) (P10415 whole entry, looked up): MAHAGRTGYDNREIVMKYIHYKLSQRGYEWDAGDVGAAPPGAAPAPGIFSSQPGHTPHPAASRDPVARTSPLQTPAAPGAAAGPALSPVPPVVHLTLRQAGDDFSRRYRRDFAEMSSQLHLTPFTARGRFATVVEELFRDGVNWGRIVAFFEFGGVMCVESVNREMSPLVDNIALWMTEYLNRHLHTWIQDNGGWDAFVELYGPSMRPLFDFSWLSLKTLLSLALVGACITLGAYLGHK
# Sequence of Caspase-3 (Homo sapiens) (P42574 whole entry, looked up): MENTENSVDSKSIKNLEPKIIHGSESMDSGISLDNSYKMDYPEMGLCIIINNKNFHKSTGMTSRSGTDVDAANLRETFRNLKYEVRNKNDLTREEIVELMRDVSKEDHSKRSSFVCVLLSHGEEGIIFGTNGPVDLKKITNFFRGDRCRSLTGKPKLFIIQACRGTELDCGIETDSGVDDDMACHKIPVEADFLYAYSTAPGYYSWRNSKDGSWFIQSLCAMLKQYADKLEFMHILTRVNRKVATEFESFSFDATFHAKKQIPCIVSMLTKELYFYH
SMILES,AC50 [1],outcome [2],AC50 [3],outcome [4],AC50 [5],AC50 [6],outcome [7],outcome (Caspase-3 (Homo sapiens)),outcome [1],outcome [3],outcome [5],outcome [6]
Cc1nn(C)c(Oc2ccccc2)c1C=NOCc1ccc(C(=O)OC(C)(C)C)cc1,0.903 µM (active),inactive,22.2 µM (active),inactive,4 µM (active),7.02 µM (active),inactive,inactive,–,–,–,–
CCCCCOC(=O)COc1cc(N2C(=O)C3=C(CCCC3)C2=O)c(F)cc1Cl,–,inactive,–,inactive,–,–,inactive,inactive,inactive,inactive,inactive,inactive
O=C(O)c1ccccc1,–,inactive,–,inactive,–,–,inactive,inactive,inactive,inactive,inactive,inactive
CCCOC(=O)NCCCN(C)C,–,inactive,–,inactive,–,–,inactive,inactive,inactive,inactive,inactive,inactive
CCOC(=O)c1ccc(O)cc1,–,inactive,–,inactive,–,–,inactive,inactive,inactive,inactive,inactive,inactive
CCCCOC(=O)[C@@H](C)Oc1ccc(Oc2ccc(C(F)(F)F)cn2)cc1,–,inactive,–,inactive,–,–,inactive,inactive,inactive,inactive,inactive,inactive
C[C@]12C[C@H](O)[C@H]3[C@@H](CCC4=CC(=O)CC[C@@]43C)[C@@H]1CC[C@@H]2C(=O)CO,–,inactive,–,inactive,–,–,inactive,inactive,inactive,inactive,inactive,inactive
O=C(c1ccc(O)cc1O)c1ccc(O)cc1O,–,inactive,–,inactive,–,–,inactive,inactive,inactive,inactive,inactive,inactive
CCOC(=O)C(C)Oc1ccc(Oc2nc3ccc(Cl)cc3o2)cc1 (stereo not drawn),–,inactive,–,inactive,–,–,inactive,inactive,inactive,inactive,inactive,inactive
COC(=O)c1ccc(I)cc1S(=O)(=O)NC(=O)Nc1nc(C)nc(OC)n1,–,inactive,–,inactive,–,–,inactive,inactive,inactive,inactive,inactive,inactive
CCCCC(CC)COC(=O)c1ccccc1C(=O)O (stereo not drawn),–,inactive,–,inactive,–,–,inactive,inactive,inactive,inactive,inactive,inactive
